Assay [1] in a line: NCI Yeast Anticancer Drug Screen. Data for the rad50 strain (AID 155).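 Further: 0% = growth of vehicle-only cultures of the same strain.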 The settings on record: S. cerevisiae rad50 strain growth inhibition, stronger effect = higher value. Summed up:
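A DNA repair-deficient yeast mutant serves as the test organism; compound-induced growth inhibition is calculated against vehicle-treated cells.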

Assay [2] in a line: NCI Yeast Anticancer Drug Screen. Data for the mec2-1 strain (AID 157). The settings on record: S. cerevisiae mec2-1 strain, stronger effect = higher value. Summed up:
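Strain: mec2-1 (DNA repair/cell cycle alteration). Compound exposure, then growth measured; inhibition expressed relative to vehicle.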

The nature of assay [3]: NCI Yeast Anticancer Drug Screen. Data for the sgs1 mgt1 strain (AID 161).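 Further: 0% = growth of cultures given vehicle only.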 The settings on record: S. cerevisiae sgs1 mgt1 strain, stronger effect = higher value. Summed up:
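Genetically altered yeast, compound exposure, growth inhibition relative to vehicle.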

Assay [4] can be described thus: NCI Yeast Anticancer Drug Screen. Data for the cln2 rad14 strain (AID 165).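 Further: 0% = growth equal to vehicle treated cultures.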 The conditions noted are these: S. cerevisiae cln2 rad14 strain, stronger effect = higher value. Summed up: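 Compounds are applied to the cln2 rad14 yeast strain, and growth is then compared with that of vehicle-treated cultures to give inhibition.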
Assay [5] is described as follows: NCI Yeast Anticancer Drug Screen. Data for the bub3 strain (AID 167). The conditions noted are these: S. cerevisiae bub3 mutant strain, stronger effect = higher value. Summed up: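 Inhibition values come from growth of compound-treated mutant yeast normalised to vehicle-treated controls.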
Assay [6] can be described thus: NCI Yeast Anticancer Drug Screen. Data for the mlh1 rad18 strain (AID 175). The conditions noted are these: S. cerevisiae mlh1 rad18 strain growth inhibition, stronger effect = higher value. In a few lines: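 Read-out is yeast growth inhibition, calculated against vehicle-only controls. The compound was applied to a strain engineered with DNA damage repair alterations.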
Where [7] appears, read: at 5.0 µM (retest, dose inferred, filed as 0.5).
Where [8] appears, read: at 50.0 µM (retest, dose inferred, filed as 5.0).

Several values for one entry are separate records, joined by “and”; a condition that tells them apart may be missing. Identical values can stand only once. About 79,000 compounds went through this panel and 15% of them were active in at least one assay; those are over-represented in the sample as a whole. Where a structure was tested more than once in an assay, its records may differ in their call. Activity calls are given as the source filed them. No stated cut-off is given here; in the data, active means growth inhibition above about 70%; inactive means the rest.

The values that follow come from PubChem BioAssay (NCI).

Consider `COc1cc2c(c3c1/c(=N/N(C)C)c1ccccc1n3C)C=CC(C)(C)O2`, for which the growth inhibition is 23% (inactive) in assay [1] (setting [7]); 85% (active) in assay [1] (setting [8]); 69.3% (inactive) in assay [1] (at 50.0 µM); 24% (inactive) in assay [2] (setting [7]); 85% (active) in assay [2] (setting [8]); 1% (inactive) in assay [2] (at 50.0 µM). For the same compound, the growth inhibition in assay [3] (setting [7]) was 36% (inactive); in assay [3] (setting [8]), 91% (active); in assay [3] (at 50.0 µM), 55.5% (inactive); in assay [4] (setting [7]), -10% (inactive); in assay [4] (setting [8]), 60% (inactive); in assay [4] (at 50.0 µM), -42.3% (inactive). For the same compound, the growth inhibition was 38% (inactive) in assay [5] (setting [7]); 96% (active) in assay [5] (setting [8]); -15.7% (inactive) in assay [5] (at 50.0 µM); 38% (inactive) in assay [6] (setting [7]); 93% (active) in assay [6] (setting [8]); 44.8% (inactive) in assay [6] (at 50.0 µM).
As to `OC(CN1CCCCC1)c1cc(-c2ccc(Cl)cc2)nc2cc(Cl)ccc12` (centres undefined), the growth inhibition in assay [1] (setting [7]) was -6% (inactive); in assay [1] (setting [8]), 99% (active); in assay [1] (at 50.0 µM), 90.5% (active); in assay [2] (setting [7]), -13% (inactive); in assay [2] (setting [8]), 100% (active); in assay [2] (at 50.0 µM), 92.7% (active). For the same compound, the growth inhibition in assay [3] (setting [7]) was -4% (inactive); in assay [3] (setting [8]), 100% (active); in assay [3] (at 50.0 µM), 99.5% (active); in assay [4] (setting [7]), -7% (inactive); in assay [4] (setting [8]) it was 99% (active); in assay [4] (at 50.0 µM), 95.6% (active). Also, the growth inhibition was -7% (inactive) in assay [5] (setting [7]); 99% (active) in assay [5] (setting [8]); 99.4% (active) in assay [5] (at 50.0 µM); 18% (inactive) in assay [6] (setting [7]); 99% (active) in assay [6] (setting [8]); 99.2% (active) in assay [6] (at 50.0 µM).
For the compound `CCCCCCCCCCCC[N+](C)(C)Cc1ccccc1`, the growth inhibition was 58% (inactive) and 95% (active) in assay [1] (setting [7]); 99% (active) and 98% (active) in assay [1] (setting [8]); 85.7% (active) and 97.7% (active) in assay [1] (at 50.0 µM); 75% (active) and 93% (active) in assay [2] (setting [7]); 100% (active) and 98% (active) in assay [2] (setting [8]); 99.8% (active) and 98.3% (active) in assay [2] (at 50.0 µM). For the same compound, the growth inhibition in assay [3] (setting [7]) was 91% (active) and 99% (active); in assay [3] (setting [8]) it was 100% (active) and 98% (active); in assay [3] (at 50.0 µM), 98% (active) and 99.4% (active); in assay [4] (setting [7]), 56% (inactive) and 88% (active); in assay [4] (setting [8]) it was 99% (active) and 97% (active); in assay [4] (at 50.0 µM), 99.4% (active) and 98% (active). Further, the growth inhibition in assay [5] (setting [7]) is 57% (inactive) and 92% (active); in assay [5] (setting [8]) it was 100% (active) and 98% (active); in assay [5] (at 50.0 µM), 99.5% (active) and 99.3% (active); in assay [6] (setting [7]), 81% (active) and 96% (active); in assay [6] (setting [8]), 99% (active) and 98% (active); in assay [6] (at 50.0 µM), 99.7% (active) and 98.5% (active).
On to `COc1ccc2c(c1)C(Cc1ccc(Oc3ccc(CC4c5cc(OC)ccc5CC[N+]4(C)C)cc3)cc1)[N+](C)(C)CC2` (centres undefined), for which the growth inhibition in assay [1] (setting [7]) is -12% (inactive); in assay [1] (setting [8]) it was 62% (inactive); in assay [1] (at 50.0 µM), 96.8% (active); in assay [2] (setting [7]), -6% (inactive); in assay [2] (setting [8]) it was 51% (inactive); in assay [2] (at 50.0 µM), 97.2% (active). The growth inhibition in assay [3] (setting [7]) was -7% (inactive); in assay [3] (setting [8]), 91% (active); in assay [3] (at 50.0 µM), 99.2% (active); in assay [4] (setting [7]), -4% (inactive); in assay [4] (setting [8]) it was 54% (inactive); in assay [4] (at 50.0 µM), 72% (active). Further, the growth inhibition in assay [5] (setting [7]) is -3% (inactive); in assay [5] (setting [8]) it was 82% (active); in assay [5] (at 50.0 µM), 84.7% (active); in assay [6] (setting [7]), -10% (inactive); in assay [6] (setting [8]), 95% (active); in assay [6] (at 50.0 µM), 98.8% (active).
For the compound `O=C1C=CC(=O)c2c1ccc1c3ccccc3n(Cc3ccccc3)c21`, the growth inhibition was 27% (inactive) in assay [1] (setting [7]); 84% (active) in assay [1] (setting [8]); 73% (active) in assay [1] (at 50.0 µM); 38% (inactive) in assay [2] (setting [7]); 90% (active) in assay [2] (setting [8]); 71.2% (active) in assay [2] (at 50.0 µM). Also, the growth inhibition in assay [3] (setting [7]) is 41% (inactive); in assay [3] (setting [8]), 90% (active); in assay [3] (at 50.0 µM), 59% (inactive); in assay [4] (setting [7]) it was 19% (inactive); in assay [4] (setting [8]), 49% (inactive); in assay [4] (at 50.0 µM), 38% (inactive). The growth inhibition in assay [5] (setting [7]) was 52% (inactive); in assay [5] (setting [8]) it was 92% (active); in assay [5] (at 50.0 µM), 76% (active); in assay [6] (setting [7]), 47% (inactive); in assay [6] (setting [8]), 90% (active); in assay [6] (at 50.0 µM), 25.1% (inactive).
Consider `c1ccc(C2=NC(c3ccccc3)=NS(S3=NC(c4ccccc4)=NC(c4ccccc4)=N3)=N2)cc1` (centres undefined), for which the growth inhibition in assay [1] (setting [7]) was 27% (inactive); in assay [1] (setting [8]), 94% (active); in assay [1] (at 50.0 µM) it was 74.7% (active); in assay [2] (setting [7]), 5% (inactive); in assay [2] (setting [8]), 98% (active); in assay [2] (at 50.0 µM), 75.2% (active). The growth inhibition in assay [3] (setting [7]) was 20% (inactive); in assay [3] (setting [8]), 98% (active); in assay [3] (at 50.0 µM), 82.7% (active); in assay [4] (setting [7]), 20% (inactive); in assay [4] (setting [8]) it was 94% (active); in assay [4] (at 50.0 µM), 43% (inactive). Also, the growth inhibition in assay [5] (setting [7]) is 30% (inactive); in assay [5] (setting [8]), 97% (active); in assay [5] (at 50.0 µM), 38% (inactive); in assay [6] (setting [7]), 18% (inactive); in assay [6] (setting [8]), 97% (active); in assay [6] (at 50.0 µM), 92.3% (active).
Regarding `CC1=CC(=Nc2ccc(N(C)C)cc2)C=CC1=O`, the growth inhibition in assay [1] (setting [7]) was 1% (inactive); in assay [1] (setting [8]), 7% (inactive); in assay [1] (at 50.0 µM), -4.05% (inactive) and 78.8% (active); in assay [2] (setting [7]), -5% (inactive); in assay [2] (setting [8]), 2% (inactive); in assay [2] (at 50.0 µM) it was 10.2% (inactive) and 46.4% (inactive). In addition, the growth inhibition is 1% (inactive) in assay [3] (setting [7]); 7% (inactive) in assay [3] (setting [8]); 21.9% (inactive) and 84.1% (active) in assay [3] (at 50.0 µM); -3% (inactive) in assay [4] (setting [7]); -6% (inactive) in assay [4] (setting [8]); -4.55% (inactive) and 33.5% (inactive) in assay [4] (at 50.0 µM). The growth inhibition in assay [5] (setting [7]) is -1% (inactive); in assay [5] (setting [8]), -9% (inactive); in assay [5] (at 50.0 µM) it was -7% (inactive) and 21.4% (inactive); in assay [6] (setting [7]) it was -3% (inactive); in assay [6] (setting [8]), 9% (inactive); in assay [6] (at 50.0 µM), 16.4% (inactive) and 66.2% (inactive).
As for `Cc1cc(/C=C/C2CCC3CC(C)CCC3N2CCO)c(C)n1-c1ccccc1` (centres undefined), the growth inhibition in assay [1] (setting [7]) was 16% (inactive); in assay [1] (setting [8]), 95% (active); in assay [1] (at 50.0 µM), 99.1% (active); in assay [2] (setting [7]) it was 19% (inactive); in assay [2] (setting [8]) it was 99% (active); in assay [2] (at 50.0 µM), 98.8% (active). Also, the growth inhibition in assay [3] (setting [7]) was 26% (inactive); in assay [3] (setting [8]) it was 100% (active); in assay [3] (at 50.0 µM), 99.2% (active); in assay [4] (setting [7]), 12% (inactive); in assay [4] (setting [8]), 90% (active); in assay [4] (at 50.0 µM), 98.8% (active). Also, the growth inhibition in assay [5] (setting [7]) was 21% (inactive); in assay [5] (setting [8]) it was 98% (active); in assay [5] (at 50.0 µM) it was 98% (active); in assay [6] (setting [7]) it was 17% (inactive); in assay [6] (setting [8]) it was 97% (active); in assay [6] (at 50.0 µM), 97.9% (active).
